Ecoli rRNA inh – inhibitors of bacterial rRNA selective over humanized ribosomes; E. coli WT GFP vs humanized-ribosome RFP mutants, fluorescence, 24 h; active compounds read low; DMSO median 0, no signal -100; GFP signal change (wild-type ribosome), % (concentration not given with the values); 350,000 tested, 1.6% active;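 active means significant combined selectivity score with lowered wild-type GFP, culture density cut under 30%, mutant RFP and density less affected; inactive means any of these conditions unmet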
PAX8 inh HTS – lowers PAX8-driven luciferase in RMG-I cells | RMG-I TPO-luciferase reporter, SteadyGlo, 24 h | 360,000 tested, 1.2% active | inhibition, % at 12.6 µM | AID 652154;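 active means mean replicate inhibition at least 60% with every replicate also reaching 60%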;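 further: luciferase light reporting Pax8 driven TPO promoter activity; plate controls were median of neutral control wells for no effect and mitoxantrone controls for full effect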
PGC1a acetyl inh – modulators of PGC1a acetylation; 350,000 tested, 0.17% active; inhibition, % at 15.6 µM; U2OS PGC1a acetylation, AlphaScreen anti-acetyl-lysine; with virally co-expressed GCN5 acetyltransferase;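 active means every replicate shows inhibition of at least 40%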;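 further: 0% = neutral control wells and 100% = positive control wells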
EWS-Fli inh – EWS/Fli transcriptional activity inhibition; A673 NR0B1-luciferase reporter, viability-normalised; 350,000 tested, 0.67% active; inhibition, % at 12.6 µM;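 active means mean inhibition of at least 50% after viability correction, with every replicate also passing that limit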;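 further: firefly luciferase signal divided by Alamar Blue viability fluorescence both relative to DMSO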
SIRT5 block – blocks human SIRT5 desuccinylation of peptide; inhibition, % at 15 µM; Purified SirT5, succinyl-peptide AMC, trypsin-coupled fluorescence; 330,000 tested, 1.1% active; AID 652115; Q9NXA8; in the data active means inhibition above about 15%
Target sequence (Q9NXA8 whole entry, looked up): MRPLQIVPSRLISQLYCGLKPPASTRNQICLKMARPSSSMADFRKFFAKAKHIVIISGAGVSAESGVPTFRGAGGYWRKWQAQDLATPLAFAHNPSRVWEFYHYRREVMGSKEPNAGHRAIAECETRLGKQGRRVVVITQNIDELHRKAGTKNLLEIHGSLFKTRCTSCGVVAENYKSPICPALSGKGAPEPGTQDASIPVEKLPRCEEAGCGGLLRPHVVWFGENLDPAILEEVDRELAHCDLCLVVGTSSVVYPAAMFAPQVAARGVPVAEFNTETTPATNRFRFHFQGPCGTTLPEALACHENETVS
LGR2 antag – blocks bursicon-induced cAMP signaling via Drosophila LGR2. HEK293 LGR2, CRE-luciferase, bursicon-stimulated, 4 h. inhibition, % at 9.99 µM. 380,000 tested, 0.35% active;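 active means drop in luminescence signal, shown as inhibition above about 50% in the replicate tests, limit read from the data, passing the limit was not always enough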;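 further: agonist challenge used bursicon conditioned medium at about half maximal strength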
Starred values were filed as active, the others as inactive. A selection: hits, their analogues and other compounds. The true share with any hit is near 3.4%.

What do the screens show for `CC(=O)Nc1cccc(-c2ccnc3c2CC(C(=O)NCc2cccc(Cl)c2)O3)c1` (stereo not drawn)?
Ecoli rRNA inh: -4.3; PAX8 inh HTS: 34.0; EWS-Fli inh: 63.1*; SIRT5 block: 0.2; LGR2 antag: 2.9

How did C[C@H](CO)N1C[C@H](C)[C@H](CN(C)C(=O)Nc2ccc(C(F)(F)F)cc2)OCCCC[C@H](C)Oc2ccc(NC(=O)Nc3ccc(F)cc3)cc2C1=O do in these assays?
Ecoli rRNA inh: 3.4; PAX8 inh HTS: 20.6; PGC1a acetyl inh: -7.8; EWS-Fli inh: -6.4; SIRT5 block: 16.7*; LGR2 antag: 20.5

How did COc1cc(/C=N/Nc2cccc3cccnc23)cc(OC)c1O do in these assays?
Ecoli rRNA inh: -25.8*; PAX8 inh HTS: -30.7; EWS-Fli inh: -43.2; SIRT5 block: -0.3; LGR2 antag: -74.7

Results for C=C1C(=O)O[C@H]2C[C@H]1[C@@H](OC(C)=O)C/C(C)=C/CC/C(C)=C\CC[C@]2(C)O ?
PAX8 inh HTS: 111.3*; PGC1a acetyl inh: -34.9; EWS-Fli inh: 55.7*; SIRT5 block: -4.4

What do the screens show for `O=S(=O)(/N=C(/c1ccc(Cl)cc1)N1CCOCC1)c1ccc(Cl)cc1`?
PGC1a acetyl inh: 12.3

How did O=C(Nc1nc(-c2cccs2)cs1)c1ccc([N+](=O)[O-])o1 do in these assays?
Ecoli rRNA inh: -9.5; PAX8 inh HTS: 66.9*; PGC1a acetyl inh: 28.8; EWS-Fli inh: -4.4; SIRT5 block: 8.7; LGR2 antag: -0.9

What do the screens show for `COc1ccc(NS(=O)(=O)c2cccc(NC(=O)c3ccc(Cl)nc3)c2)cc1`?
Ecoli rRNA inh: -24.7*; PAX8 inh HTS: 49.5; EWS-Fli inh: 11.4; SIRT5 block: -3.8; LGR2 antag: 19.7

What do the screens show for `C[C@H]1CN([C@@H](C)CO)S(=O)(=O)c2ccc(-c3cncnc3)cc2O[C@@H]1CN(C)C(=O)CN(C)C`?
Ecoli rRNA inh: 6.6; PGC1a acetyl inh: 1.3; EWS-Fli inh: 1.1; SIRT5 block: 7.7; LGR2 antag: -0.7

Results for O=C(COC(=O)c1ccco1)Nc1cccc(S(=O)(=O)N2CCCCC2)c1 ?
Ecoli rRNA inh: 0.4; PAX8 inh HTS: 6.2; EWS-Fli inh: 6.1; SIRT5 block: -2.6; LGR2 antag: -3.2

How did COc1cc(SC)ccc1C(=O)Nc1ccc(Cl)cn1 do in these assays?
Ecoli rRNA inh: 13.9; PAX8 inh HTS: -149.6; PGC1a acetyl inh: -6.4; EWS-Fli inh: 83.6*; SIRT5 block: 6.0; LGR2 antag: 99.7*

What do the screens show for `COc1ccc(C#Cc2ccc3c(c2)[C@H]2[C@H](CCN2Cc2ccncc2)[C@H](CO)N3)cc1`?
Ecoli rRNA inh: -1.4; SIRT5 block: 1.8; LGR2 antag: -6.0

Results for CC(=O)Nc1ccc(NC(=O)CCCSc2nc3ccccc3[nH]2)cc1 ?
Ecoli rRNA inh: 2.4; PAX8 inh HTS: -4.2; PGC1a acetyl inh: -2.0; EWS-Fli inh: 9.5; SIRT5 block: 3.3; LGR2 antag: 15.1

What do the screens show for `C[C@H]1CN([C@@H](C)CO)C(=O)c2cc(NS(=O)(=O)c3cccs3)ccc2O[C@@H]1CN(C)S(=O)(=O)c1ccc(Cl)cc1`?
Ecoli rRNA inh: 1.1; PGC1a acetyl inh: 4.7; EWS-Fli inh: 0.7; SIRT5 block: -3.6; LGR2 antag: -15.9

Results for Cc1n(Cc2ccccc2)c2ccccc2[n+]1Cc1ccccc1 ?
Ecoli rRNA inh: -33.7*; PAX8 inh HTS: 26.1; PGC1a acetyl inh: 0.0; EWS-Fli inh: 19.2; SIRT5 block: 3.0; LGR2 antag: 5.8

Results for C[C@H]1CN([C@@H](C)CO)C(=O)Cc2cc(NC(=O)CCCCCC(=O)Nc3ccccc3N)ccc2O[C@@H]1CN(C)C(=O)Nc1ccc(F)cc1 ?
Ecoli rRNA inh: 5.0; PAX8 inh HTS: -0.1; PGC1a acetyl inh: 5.3; SIRT5 block: -1.0; LGR2 antag: -17.6

What do the screens show for `COc1cc2nc(Nc3ccc(C)c(Cl)c3)nc(N)c2cc1OC`?
Ecoli rRNA inh: -70.4; PAX8 inh HTS: 41.2; EWS-Fli inh: 49.4; SIRT5 block: 0.7; LGR2 antag: 30.6

How did O=C(C=Cc1ccccc1)c1cccs1 do in these assays?
Ecoli rRNA inh: -22.2*; PAX8 inh HTS: -95.6; EWS-Fli inh: -78.6; LGR2 antag: -5.9

Results for CCOC(=O)CSc1n[nH]c(=S)s1 ?
Ecoli rRNA inh: 0.0; PAX8 inh HTS: 4.8; EWS-Fli inh: 2.8; SIRT5 block: 1.2; LGR2 antag: 10.4

Results for O=C(NNC(=O)c1cccc2ccccc12)c1cccc(F)c1 ?
Ecoli rRNA inh: 3.5; PAX8 inh HTS: 87.2*; PGC1a acetyl inh: 4.1; EWS-Fli inh: -10.1; LGR2 antag: -19.7

What do the screens show for `O=C(c1cc(Cl)ccc1[N+](=O)[O-])n1cnc2ccccc21`?
Ecoli rRNA inh: 12.0; PAX8 inh HTS: 6.7; EWS-Fli inh: 58.5*; SIRT5 block: -4.8; LGR2 antag: -17.8

How did Cc1csc(NC(=O)c2ccc(OCC3CCCO3)cc2)n1 (stereo not drawn) do in these assays?
Ecoli rRNA inh: 11.7; PAX8 inh HTS: -16.5; PGC1a acetyl inh: 5.8; EWS-Fli inh: 32.5; SIRT5 block: -6.0; LGR2 antag: inconclusive

What do the screens show for `CC1=Nc2ccccc2N=C(NC(=O)CSC(=S)N2CCCCC2)C1c1ccccc1` (stereo not drawn)?
Ecoli rRNA inh: -21.1*; PAX8 inh HTS: 21.6; EWS-Fli inh: 32.7; SIRT5 block: -1.9; LGR2 antag: 11.0

How did C[C@H]1CN([C@@H](C)CO)C(=O)c2cc(-c3cccc(C#N)c3)cnc2O[C@@H]1CN(C)C(=O)c1cnccn1 do in these assays?
Ecoli rRNA inh: -1.4; PAX8 inh HTS: -13.8; PGC1a acetyl inh: -0.2; EWS-Fli inh: 8.2; SIRT5 block: -1.8; LGR2 antag: 14.9

How did CCOc1ccc(/C=C2\SC(=S)N(NS(=O)(=O)c3ccc(C)cc3)C2=O)cc1OC do in these assays?
Ecoli rRNA inh: -24.2*; PAX8 inh HTS: -18.3; PGC1a acetyl inh: 14.2; EWS-Fli inh: -4.2; SIRT5 block: 2.9; LGR2 antag: 4.7

How did CC[C@H](CO)Nc1nc(Nc2cccc(Cl)c2)c2ncn(C(C)C)c2n1 do in these assays?
Ecoli rRNA inh: -12.6; PAX8 inh HTS: 77.7*; PGC1a acetyl inh: -19.3; EWS-Fli inh: 4.5; SIRT5 block: -3.3; LGR2 antag: 57.7*

How did Cc1cccc(N2CCN(c3nc4ccccc4n4cnnc34)CC2)c1C do in these assays?
Ecoli rRNA inh: 11.3; PAX8 inh HTS: 1.2; PGC1a acetyl inh: -47.1; EWS-Fli inh: -7.4; SIRT5 block: 3.1; LGR2 antag: 28.1

Results for Cc1cc(C)c(C)c(S(=O)(=O)ON2C(=O)c3ccccc3C2=O)c1C ?
Ecoli rRNA inh: 15.5; PGC1a acetyl inh: -9.3; EWS-Fli inh: 56.1*; SIRT5 block: -0.5; LGR2 antag: 5.5

What do the screens show for `C[C@@H]1CN([C@@H](C)CO)C(=O)c2cc(NS(=O)(=O)c3ccccc3)ccc2O[C@@H](C)CCCCO[C@H]1CN(C)Cc1ccncc1`?
Ecoli rRNA inh: -5.5; PAX8 inh HTS: 9.9; PGC1a acetyl inh: 4.2; EWS-Fli inh: -0.1; SIRT5 block: 6.5; LGR2 antag: 1.4

Source: PubChem (Broad Institute)
